T cruzi growth-1 – T. cruzi proliferation inhibition; T. cruzi beta-gal in NIH3T3, GalScreen luminescence, 90 h; inhibition, % at 8.34 µM; 77,000 compounds, 5.9% hits;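 active = mean inhibition above about 93%, with at least 55% of replicates each passing it, limit read from the data, passing the limit was not always enough; inconclusive = only one of those two conditions holds; inactive = neither condition holds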
Pf Dd2 inh – inhibitors of Plasmodium falciparum Dd2 growth. P. falciparum Dd2 growth, SYBR Green, 72 h; stronger effect = lower value. activity change, % at 10 µM. 94,000 compounds, 2.3% hits. AID 1159554; in the data active = activity change below about -80%; inconclusive = no clear call, values can overlap the other calls
C diff HTS – C. difficile growth inhibition; growth activity, negative = inhibition, % at 16 µg/mL (by protocol); 86,000 compounds, 0.25% hits; Clostridium difficile clinical isolate growth, OD600, 24 h; stronger effect = lower value;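 active = mean growth activity at or below -80% and every replicate also at or below -80%; inconclusive = mean at or below -80% but some replicate above -80%; inactive = mean growth activity above -80%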;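 note: 0% = DMSO wells and -100% = levofloxacin 16 µg/mL wells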
T cruzi growth-2 – blocks T. cruzi growth in NIH3T3 host cells | shares compounds with T cruzi growth-1 | T. cruzi beta-gal in NIH3T3, GalScreen luminescence, 90 h | inhibition, % at 8.35 µM | 5,600 compounds, 72% hits;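 active = mean replicate inhibition above about 95% and at least 55% of replicates individually reaching it, limit read from the data; inconclusive = only one of the two criteria is met; inactive = neither criterion is met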
T cruzi growth-3 – blocks T. cruzi growth in NIH3T3 host cells; shares compounds with T cruzi growth-1; T. cruzi beta-gal in NIH3T3, GalScreen luminescence, 90 h; inhibition, % at 2.09 µM; 5,600 compounds, 21% hits; AID 651740;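 active = mean inhibition above about 95%, with at least 55% of replicates also reaching it, limit read from the data; inconclusive = meets just one of the two conditions; inactive = meets neither condition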;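 note: plate controls were neutral control median for no effect and positive control median for full effect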
3T3 cytotox – kills mouse NIH/3T3 fibroblasts; shares compounds with T cruzi growth-1; NIH/3T3 viability, CellTiter-Glo ATP luminescence, 90 h; cytotoxicity (signal decrease), % at 8.35 µM; 5,600 compounds, 14% hits; AID 651742;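 active = mean signal decrease across replicates above about 35% based on untreated-well scatter, with enough replicates individually passing, limit read from the data; inconclusive = no rule stated though some were filed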;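 note: 0% = median of neutral control wells and 100% = median of positive control wells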
3T3 cytotox 2 – NIH/3T3 (mouse) viability loss; shares compounds with T cruzi growth-1; NIH/3T3 viability, CellTiter-Glo ATP luminescence, 90 h; inhibition, % at 24.9 µM; 5,600 compounds, 56% hits;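 active = mean loss of cell viability signal at or above a set limit, and enough replicates individually reaching it; inconclusive = meets only the mean limit or only the replicate share; inactive = meets neither condition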;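 note: 0% = median of neutral control wells and 100% = median of positive control wells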
Starred values were filed as active, the others as inactive. Shown are actives, neighbours in structure and some others; about 6.7% of the full set was active somewhere.

What do the screens show for `COc1ccc(S(=O)(=O)N(C)C[C@@H]2Oc3cc(C4=CCCC4)ccc3S(=O)(=O)N([C@H](C)CO)C[C@H]2C)cc1`?
T cruzi growth-1: 23.8; Pf Dd2 inh: -43.0; C diff HTS: 14.8

How did O=S(=O)(N[C@@H]1CC[C@@H](CCn2cc(-c3cccc(F)c3)nn2)O[C@H]1CO)c1ccc(F)cc1 do in these assays?
C diff HTS: -4.0

What do the screens show for `CO[C@H]1CC[C@@H]2CCN(C)C(=O)C[C@@H](c3ccccc3)CN(C)C(=O)c3cccc(C#N)c3OC[C@H]1O2`?
T cruzi growth-1: 5.6; C diff HTS: -8.1

How did C[C@H](CO)N1C[C@H](C)[C@H](CN(C)CC2CCCCC2)Oc2ccc(NS(C)(=O)=O)cc2C1=O do in these assays?
T cruzi growth-1: 44.3; Pf Dd2 inh: 26.7; C diff HTS: 21.9

What do the screens show for `C[C@@H]1CN([C@@H](C)CO)S(=O)(=O)c2ccc(C#Cc3ccc(F)cc3)cc2O[C@H]1CN(C)S(=O)(=O)c1ccc(F)cc1`?
T cruzi growth-1: 115.1*; Pf Dd2 inh: -67.8; C diff HTS: 2.9; T cruzi growth-2: 103.3*; T cruzi growth-3: 116.0*; 3T3 cytotox: inconclusive; 3T3 cytotox 2: 55.3*

What do the screens show for `C[C@H]1CN([C@@H](C)CO)S(=O)(=O)c2ccc(C#CC3CCCC3)cc2O[C@@H]1CN(C)Cc1cccnc1`?
T cruzi growth-1: 97.9*; Pf Dd2 inh: -66.3; C diff HTS: 10.0; T cruzi growth-2: 100.9*; T cruzi growth-3: 110.8*; 3T3 cytotox: -10.3; 3T3 cytotox 2: 105.4*

What do the screens show for `COCC(=O)Nc1ccc2c(c1)OC[C@H](C)N(Cc1ccccn1)C[C@@H](C)[C@H](OC)CN(C)C2=O`?
T cruzi growth-1: 19.0; Pf Dd2 inh: 18.3

What do the screens show for `C[C@@H]1CN([C@H](C)CO)S(=O)(=O)c2ccc(-c3ccc(F)cc3)cc2O[C@@H]1CN(C)C(=O)Nc1ccc(F)cc1`?
T cruzi growth-1: 120.1*; Pf Dd2 inh: -27.2; T cruzi growth-2: 106.9*; T cruzi growth-3: 66.2; 3T3 cytotox: 6.6; 3T3 cytotox 2: 48.7*

How did N#Cc1ccc(-c2ccc([C@H]3[C@@H](CO)N4CCCCN(S(=O)(=O)c5ccccc5)C[C@@H]34)cc2)cc1 do in these assays?
T cruzi growth-1: 95.5*; Pf Dd2 inh: -22.2; C diff HTS: 10.3; T cruzi growth-2: 106.5*; T cruzi growth-3: 38.2; 3T3 cytotox: -12.4; 3T3 cytotox 2: 11.4

Results for CN1C(=O)c2cc(NC(=O)c3cccc(F)c3)ccc2OC[C@@H]2O[C@H](CC(=O)NCc3ccccc3)CC[C@H]21 ?
T cruzi growth-1: -17.1; Pf Dd2 inh: -32.9; C diff HTS: 2.1

What do the screens show for `C[C@H]1CN([C@@H](C)CO)C(=O)c2cc(NC(=O)Cc3cn(C)c4ccccc34)ccc2O[C@@H]1CN(C)Cc1ccc(C(F)(F)F)cc1`?
T cruzi growth-1: 93.1; Pf Dd2 inh: -41.1; C diff HTS: 6.4

Results for Cn1cnc(S(=O)(=O)N2CCCCN3[C@@H](CO)[C@@H](c4ccc(-c5ccc(F)cc5)cc4)[C@@H]3C2)c1 ?
T cruzi growth-1: 26.9; Pf Dd2 inh: 28.7; C diff HTS: -12.0

What do the screens show for `Cc1noc(C)c1S(=O)(=O)N(C)C[C@@H]1OCCCC[C@H](C)Oc2ccc(NC(=O)Nc3cccc4ccccc34)cc2C(=O)N([C@H](C)CO)C[C@H]1C`?
T cruzi growth-1: 83.3; Pf Dd2 inh: -79.3; C diff HTS: -2.5

Results for COc1ccccc1NC(=O)N1CCCCN2[C@H](CO)[C@@H](c3ccc(-c4cccc(C)c4)cc3)[C@@H]2C1 ?
T cruzi growth-1: 94.9; Pf Dd2 inh: -70.9; C diff HTS: 40.4

Results for O=C([C@H]1[C@H](CO)[C@H]2Cn3c(cccc3=O)[C@@H]1N2CC1CCCC1)N1CCOCC1 ?
Pf Dd2 inh: 9.6; C diff HTS: 8.5

How did O=C(CN1CCOCC1)N1CCCCN2[C@@H](CO)[C@@H](c3ccc(-c4ccccc4)cc3)[C@@H]2C1 do in these assays?
T cruzi growth-1: 91.2*; Pf Dd2 inh: 1.0; C diff HTS: 0.0; T cruzi growth-2: 74.9; T cruzi growth-3: -14.8; 3T3 cytotox: -4.8; 3T3 cytotox 2: 12.0

Results for C[C@H](CO)N1C[C@H](C)[C@H](CN(C)Cc2ccccc2)Oc2cc(C3=CCCC3)ccc2S1(=O)=O ?
T cruzi growth-1: 108.0*; Pf Dd2 inh: -30.6; C diff HTS: 7.2; T cruzi growth-2: 107.6*; T cruzi growth-3: 51.1; 3T3 cytotox: 7.3; 3T3 cytotox 2: 105.0*

What do the screens show for `COc1ccccc1-c1ccc([C@H]2[C@@H](CO)N(C(=O)C3CCCCC3)[C@H]2C#N)cc1`?
T cruzi growth-1: 74.4; Pf Dd2 inh: 6.2; C diff HTS: 2.7

What do the screens show for `COc1ccc(S(=O)(=O)N(C)C[C@@H]2Oc3ncccc3C(=O)N([C@H](C)CO)C[C@@H]2C)cc1`?
Pf Dd2 inh: -2.9; C diff HTS: -5.7

How did CCCC(=O)Nc1ccc2c(c1)OC[C@H](C)N(C(=O)C1CCCC1)C[C@H](C)[C@@H](OC)CN(C)C2=O do in these assays?
T cruzi growth-1: 6.4; Pf Dd2 inh: -5.4

Results for C[C@H](CO)N1C[C@H](C)[C@H](CN(C)S(=O)(=O)c2ccccc2)Oc2ccc(NC(=O)Nc3cccc4ccccc34)cc2C1=O ?
T cruzi growth-1: -51.3; Pf Dd2 inh: -18.1; C diff HTS: -2.6

What do the screens show for `N#C[C@H]1[C@H](c2ccccc2)[C@H](CO)N1S(=O)(=O)c1cccc(F)c1`?
T cruzi growth-1: 73.4; Pf Dd2 inh: -0.4; C diff HTS: 6.7

How did C[C@@H]1CCCCO[C@@H](CN(C)S(=O)(=O)c2cccs2)[C@@H](C)CN([C@H](C)CO)C(=O)c2cc(NC(=O)Cc3ccccc3)ccc2O1 do in these assays?
T cruzi growth-1: -147.8; Pf Dd2 inh: -53.8; C diff HTS: 5.0

Results for O=S(=O)(c1ccccc1)N1CC[C@@H]2[C@H](CO)Nc3ccc(C#Cc4cccc(F)c4)cc3[C@@H]21 ?
T cruzi growth-1: inconclusive; Pf Dd2 inh: -25.9; C diff HTS: 32.1; T cruzi growth-2: 100.7*; T cruzi growth-3: 111.0*; 3T3 cytotox: 46.2*; 3T3 cytotox 2: 59.2*

How did OC[C@@H]1[C@@H](c2ccc(C#CC3(O)CCCC3)cc2)[C@@H]2CN(Cc3ccccc3F)CCCCN12 do in these assays?
T cruzi growth-1: 20.9; Pf Dd2 inh: -29.4; C diff HTS: 1.1

Results for C[C@@H]1CCCCO[C@H](CN(C)C(=O)NC2CCCCC2)[C@@H](C)CN([C@@H](C)CO)C(=O)c2cc(NS(C)(=O)=O)ccc2O1 ?
T cruzi growth-1: -10.0; Pf Dd2 inh: 38.6; C diff HTS: 0.0

How did COc1ccc(CN(C)C[C@H]2Oc3ccc(NC(=O)Nc4cccc5ccccc45)cc3C(=O)N([C@@H](C)CO)C[C@H]2C)cc1 do in these assays?
T cruzi growth-1: 62.3; Pf Dd2 inh: 3.5; C diff HTS: 29.9
